# Experimental data as given in ChEMBL document CHEMBL3433997, “St. Jude Leishmania screening dataset” (2016).
# “And” between values parts separate entries of the source, which are not always exact repeats. Equal entries are not always repeated.
# Biological target: Solute carrier family 2, facilitated glucose transporter member 1 (Homo sapiens) (UniProt P11166)
# Assay: ST_JUDE_LEISH: Cytotoxicity at 2uM final concentration against transgenic Leishmania Mexicana promastigotes LmGLUT1 that are glucose transport deficient and complemented with the human glucose transporter GLUT1. Activity is measured by DNA content using SYBR green in vitro
# Assay type: functional
# Solute carrier family 2, facilitated glucose transporter member 1 (Homo sapiens), sequence (P11166 whole entry): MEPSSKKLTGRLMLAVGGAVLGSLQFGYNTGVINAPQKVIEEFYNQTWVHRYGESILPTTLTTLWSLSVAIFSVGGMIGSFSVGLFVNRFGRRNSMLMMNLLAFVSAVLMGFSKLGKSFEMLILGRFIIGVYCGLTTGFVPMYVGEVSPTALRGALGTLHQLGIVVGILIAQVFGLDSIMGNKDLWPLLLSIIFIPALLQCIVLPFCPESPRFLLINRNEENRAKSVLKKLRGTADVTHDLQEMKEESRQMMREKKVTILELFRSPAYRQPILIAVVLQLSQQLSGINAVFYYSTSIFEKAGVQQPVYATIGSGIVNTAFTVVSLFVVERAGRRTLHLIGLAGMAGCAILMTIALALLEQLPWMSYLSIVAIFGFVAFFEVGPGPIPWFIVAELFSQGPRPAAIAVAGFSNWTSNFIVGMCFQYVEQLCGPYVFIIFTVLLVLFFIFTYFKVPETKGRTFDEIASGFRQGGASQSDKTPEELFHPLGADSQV
row,SMILES,inhibition
1,COC(=O)c1ccc(CC(C)NCC(O)c2ccccc2Cl)cc1 (stereo unspecified),0.96%
2,O=C(/C=C/C=C/c1ccccc1)NC1CCC(CN2CCC(c3c[nH]c4ccccc34)CC2)CC1 (stereo unspecified),2.53%
3,CCCCCc1cc(O)c2c(c1)OC(C)(C)c1ccncc1-2,0.55%
4,CCOc1ccc2nccc([C@@H](O)[C@@H]3C[C@@H]4CCN3C[C@@H]4CC)c2c1,1.23% and 2.9%
5,Cc1c(C(=O)N[C@@H](C)c2ccccc2)c2cc(O)c(Br)cc2n1C1CCCCC1,2.84%
6,O=C(NC1CCC(CN2CCC(c3c[nH]c4ccccc34)CC2)CC1)c1ccc(-c2cc(C(F)(F)F)ccc2Cl)o1 (stereo unspecified),4%
7,CC[C@H]1CN2CC[C@H]1C[C@@H]2[C@@H](O)c1cc(Cl)nc2ccc(OC)cc12,11%
8,CCC1CN2CCc3cc(OC)c(OC)cc3C2CC1CC1NCCc2cc(OC)c(OC)cc21 (stereo unspecified),96.6%
9,Cc1c(C)c2c(c(C)c1O)CC[C@](C)(C(=O)NC1CCC(CN3CCC(c4c[nH]c5ccccc45)CC3)CC1)O2 (stereo partly specified),-0.89% and 2.73%
10,CC(C)CNCc1ccc(-c2cccc(CN(C(=O)NC3CCCCC3)C3CCN(Cc4ccccc4)CC3)c2)cc1,0.87%
11,Oc1ccc2[nH]cc(C3=CCN(CCc4ccccc4)CC3)c2c1,15.8%
12,CC[C@H]1CN2CC[C@@H]1C[C@H]2[C@H](O)c1cc(N2CCC(CO)CC2)nc2ccc(OC)cc12,1.5%
13,C=C[C@H]1CN2CC[C@H]1C[C@H]2[C@H](O)c1ccnc2ccccc12,0.68%
14,COc1cccc(CC(C)NCC(O)c2cccc(Cl)c2)c1 (stereo unspecified),0.74%
15,CN(c1ccnc(Nc2ccc(CS(C)(=O)=O)cc2)n1)C1CCN(Cc2ccccc2)CC1,2.04%
16,O=C(NC1CCC(CN2CCC(c3c[nH]c4ccccc34)CC2)CC1)c1cc(-c2cccc(Cl)c2)n(-c2ccc(Cl)cc2Cl)n1 (stereo unspecified),1.34%
17,NCC(=O)c1cc2c(cc1N)OCCO2,8.91%
18,Cc1ccc2c(C3=CCN(CCCCC4(C)C(=O)Nc5ccccc54)CC3)c(C)[nH]c2c1 (stereo unspecified),0.29%
19,CN1CC[C@H](N(Cc2ccccc2F)c2ccc(C#N)c(Cl)c2)C1,2.58%
20,CC[C@H]1CN2CC[C@H]1C[C@H]2[C@H](O)c1cc(-c2cccc(F)c2)nc2ccc(OC)cc12,8.98%
21,COc1cccc(CN2CCC(CCOC(c3ccccc3)c3ccccc3)CC2)c1O,2.87%
22,O=C(/C=C/c1ccccc1Cl)NC1CCC(CN2CCC(c3c[nH]c4ccccc34)CC2)CC1 (stereo unspecified),2.44% and 5.03%
23,CC[C@H]1CN2CC[C@H]1C[C@H]2[C@H](O)c1cc(N2CCC3CCCCC3C2)nc2ccc(OC)cc12 (stereo partly specified),3.3%
24,COC(=O)c1ccc(CC(C)NCC(O)c2cccc(C(F)(F)F)c2)cc1F (stereo unspecified),2.16%
25,O=C(/C=C/c1ccc(Cl)c(Cl)c1)NC1CCC(CN2CCC(c3c[nH]c4cc(C(F)(F)F)ccc34)CC2)CC1 (stereo unspecified),6.9% and 1.89%
26,O=S(=O)(NC1CCC(CN2CCC(c3c[nH]c4ccccc34)CC2)CC1)c1ccc(Cl)c(Cl)c1 (stereo unspecified),-2.62%
